SMILES strings stand for the structures. The source made the active and inactive calls. Calls come from the whole dose curve; as a rule, active = well fitted curve in the direction sought with a large enough effect; inactive = no such curve, though single readings can be large or run the other way.

Sequence of Epidermal growth factor receptor (Homo sapiens) (P00533 whole entry, looked up): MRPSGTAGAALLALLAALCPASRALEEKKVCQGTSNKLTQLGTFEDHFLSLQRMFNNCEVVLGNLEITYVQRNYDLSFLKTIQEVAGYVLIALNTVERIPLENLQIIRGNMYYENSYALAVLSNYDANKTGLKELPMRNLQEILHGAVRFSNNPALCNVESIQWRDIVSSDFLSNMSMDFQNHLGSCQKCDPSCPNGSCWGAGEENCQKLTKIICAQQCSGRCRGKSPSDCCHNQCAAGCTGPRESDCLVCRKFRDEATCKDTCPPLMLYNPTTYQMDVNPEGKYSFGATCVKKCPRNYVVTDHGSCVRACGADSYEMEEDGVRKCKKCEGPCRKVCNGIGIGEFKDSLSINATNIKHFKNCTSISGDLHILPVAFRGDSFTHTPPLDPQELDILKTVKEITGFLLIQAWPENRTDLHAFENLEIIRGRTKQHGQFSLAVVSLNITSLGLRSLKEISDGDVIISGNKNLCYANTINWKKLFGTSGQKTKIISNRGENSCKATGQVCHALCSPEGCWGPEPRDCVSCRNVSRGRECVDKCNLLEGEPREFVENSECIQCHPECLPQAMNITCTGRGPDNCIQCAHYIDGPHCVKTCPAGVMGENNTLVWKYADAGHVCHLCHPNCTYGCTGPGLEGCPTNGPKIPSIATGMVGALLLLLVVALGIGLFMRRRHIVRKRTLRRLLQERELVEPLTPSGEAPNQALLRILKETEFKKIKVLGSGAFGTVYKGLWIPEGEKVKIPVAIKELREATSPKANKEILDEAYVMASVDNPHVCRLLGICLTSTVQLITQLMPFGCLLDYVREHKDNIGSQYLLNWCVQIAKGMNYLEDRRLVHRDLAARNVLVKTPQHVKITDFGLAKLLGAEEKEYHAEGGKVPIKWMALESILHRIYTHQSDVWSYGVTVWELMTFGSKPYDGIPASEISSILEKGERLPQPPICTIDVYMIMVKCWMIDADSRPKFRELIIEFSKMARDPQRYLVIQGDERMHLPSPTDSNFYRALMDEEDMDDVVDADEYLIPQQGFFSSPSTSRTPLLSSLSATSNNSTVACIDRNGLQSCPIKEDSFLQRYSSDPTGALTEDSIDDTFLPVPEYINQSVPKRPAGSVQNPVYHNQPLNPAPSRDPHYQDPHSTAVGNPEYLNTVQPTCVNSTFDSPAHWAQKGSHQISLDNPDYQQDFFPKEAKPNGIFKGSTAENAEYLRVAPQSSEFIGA

This test concerns the target Epidermal growth factor receptor (Homo sapiens) (UniProt P00533). Nature of the test: Assay for Inhibitors of the ERK Signaling Pathway using a Homogeneous Screening Assay: EGFR Kinase Inhibition. The conditions noted are these: homogeneous biochemical assay; series mostly up to 21.9 µM; activity change, negative = inhibition: at the top concentration. The source says: qHTS Assay for Inhibitors of the ERK Signaling Pathway using a Homogeneous Screening Assay
NIH Chemical Genomics Center [NCGC]
NIH Molecular Libraries Screening Centers Network [MLSCN]
Assay Submitter (PI): Dr. Wei Zheng, NCGC/NIH
The Ras/extracellular-signal-regulated kinase (ERK) mitogen activated protein (MAP) kinase signaling pathway (ERK1/2 cascade) plays is a key role in transmitting signals from the cell surface to the nucleus (Nishida and Gotoh 1993; Chang and Karin, 2001). The cascade is initiated by the small G-protein Ras, which recruits Raf […], where activation occurs. Alternatively, this pathway can be activated by elevating intracellular cAMP.
Activation of the ERK pathway is essential in increased cell division and cell survival. Sustained and constitutive activation of the ERK pathway, however, has been linked to uncontrolled cell proliferation, increased cell survival, and tumor progression. Thus, the ERK has been as an attractive target for cancer chemotherapy in the past few years (Sebolt-Leopold and Herrera, 2004). Given its physiological and pathological importance, assessment of ERK phosphorylation has been broadly performed in both basic research and drug discovery. Most assays for the measurement of ERK phosphorylation use the antibody-based detection methods, such as western blot and ELISA. These assays require multiple reagent additions with cell wash steps and are not suitable for high-throughput screening.
The current cell-based ERK phosphorylation assay was performed using AlphaScreen platform. AlphaScreen is a two bead-based proximity-dependent chemical energy transfer luminescent assay platform. The assay reagents (ERK SureFire(TM) kit) were supplied from TGR BioSciences (Australia). In the presence of specific antibodies, phosphorylated ERK will bring "donor" and "acceptor" beads to a proximity range (<200 nm), and subsequently lead a chemical luminescent reaction upon exciting donor beads with 680 nm laser. To validate pathway hits from the cell-based assay, enzyme assays consisting of EGFR tyrosine kinase, Raf and MEK were used as a means of deciphering the enzymes of target for the prioritized group of compounds derived from the HEK-293 cell based assay. The compounds were tested against significant members of the ERK signaling pathway EGFR and EGFR mutants (EGFR L858R, EGFR T790M, and EGFR L858R T790M). In order to establish the specificity of the prioritized compounds for EGFR and EGFR mutants, the compounds were also assayed against other important ERK signaling pathway enzymes, c-RAF and MEK-1.
NCGC Assay Protocol Summary:
The HTRF kinase assay (components supplied as kit by Cisbio) was chosen for the EGFR and EGFR mutant enzyme assays that applied the time resolved fluorescence resonance energy transfer (TR-FRET) principle. A peptide substrate is labeled with a biotin that can bind to XL665 labeled streptavidin and the anti-phosphoresidue antibody is labeled with Eu+. Upon phosphorylation of the substrate, the antibody binds to phosphorylated substrate that enables TR-FRET detection in homogenous assay format.
An HTRF Kinease TK assay kit (Cisbio, Bedford, MA) was used to develop the EGFR and EGFR mutant assays (Harbert et al., 2008. Harbert C, Marshall J, Soh S, Steger K. Development of a HTRF Kinase Assay for Determination of Syk Activity. Current Chemical Genomics. 1: 20-26. 2008). EGFR and EGFR mutants were obtained from Invitrogen. The assay buffer was composed of 50 mM HEPES (pH 7.0), 5 mM MgCl2, 5mM DTT, 0.1 % NaN3, 0.1 % BSA and 0.1 mM orthovanadate.
The HTRF assays were preformed according to the HTRF Kinease TK kit. Optimization for each enzyme was preformed in 384 well format (data not included). All reagents were dispensed into 1536 well plates.
(1) Enzyme, […] EGFR at 3 nM final
(2) Compound, 22 nl, Library Compounds in 0.128 to 10 mM titration series or control
(3) Reagent, 1.5 ul 10 uM ATP and 0.25 uM substrate final
(4) Incubation for 30 min, Ambient conditions
[…]
For the compound `CN(C)c1cccc2c1C(=O)c1ccccc1C2=O`, the “activity change, negative = inhibition” value was 5.22% [at 65.8 µM] (inactive).
In the case of `COc1ccc(C(=O)c2ccc(Cl)c([N+](=O)[O-])c2)cc1`, the “activity change, negative = inhibition” value is -7.44% (inactive).
Turning to `Cc1ccc2nc(=O)c(NNc3ccccc3)cnc2c1`, the Potency was 708 nM (active).
Consider `CNc1cccc2c1C(=O)c1ccccc1C2=O`, for which the “activity change, negative = inhibition” value was -3.66% [at 65.8 µM] (inactive).
For the compound `Cc1nc2ccccc2nc(=O)c1NNc1ccccc1`, the Potency was 708 nM (active).
Turning to `O=C1c2ccccc2C(=O)c2c(NCCCN(CCO)CCO)cccc21`, the “activity change, negative = inhibition” value is -1.11% [at 65.8 µM] (inactive).
Turning to `CCN(CC)CCC(=O)Nc1cccc2c1C(=O)c1ccccc1C2=O`, the “activity change, negative = inhibition” value was -9.46% (inactive).
Regarding `CS(=O)(=O)CCNCc1nc(-c2ccc3ncnc(Nc4ccc(OCc5cccc(F)c5)c(Cl)c4)c3c2)cs1`, the Potency is 8.9 nM (active).
For the compound `Cn1nc(-c2ccccn2)nc2c(=O)n(C)c(=O)nc1-2`, the “activity change, negative = inhibition” value is -18.1% [at 65.8 µM] (inactive).
With `CCn1c(=O)c2[nH]c(-c3ccccc3)nc2n(CC)c1=O`, the “activity change, negative = inhibition” value is -8.89% (inactive).
With `N#C/C(=C(/N)Sc1ccc(N)cc1)c1ccccc1C(F)(F)F`, the Potency entry is “inactive”.
As to `O=C(Nc1nc(-c2ccccc2)cs1)c1ccc(N2CCOCC2)c([N+](=O)[O-])c1`, the “activity change, negative = inhibition” value was -9.72% (inactive).
In the case of `Cn1c(=O)[nH]c2nnc(-c3ccc(Cl)c(Cl)c3)nc2c1=O`, the “activity change, negative = inhibition” value is -10.3% (inactive).
Regarding `Fc1ccc(Nc2ncnc3sc4c(c23)CCC4)cc1F`, the Potency is 70.8 nM (active).
For the compound `Cn1nc(-c2ccc(Cl)cc2)nc2c(=O)n(C)c(=O)nc1-2`, the “activity change, negative = inhibition” value was -13% [at 65.8 µM] (inactive).
In the case of `O=C1c2ccccc2C(=O)c2c1cccc2N1CCCC1`, the “activity change, negative = inhibition” value was -1.25% (inactive).
On to `Cc1ccc(NNc2c(C)nc3ccccc3nc2=O)cc1`, for which the Potency was 4470 nM (active).
